Measurements: PubChem BioAssay (NCI)
The panel holds about 79,000 compounds, 15% with a hit somewhere; the sample as a whole holds those more often. Activity calls are given as the source filed them. No stated cut-off is given here; in the data, active means growth inhibition above about 70%; inactive means the rest.

Legend:
[1] = NCI Yeast Anticancer Drug Screen. Data for the rad52 strain (AID 147);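 further: 0% = growth of vehicle-treated control cultures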; details: S. cerevisiae rad52 mutant growth inhibition, stronger effect = higher value
Procedure, shortened: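 Compounds are applied to a genetically defined yeast strain lacking normal DNA damage repair, and inhibition of growth is expressed relative to cultures given vehicle only.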

[2] = NCI Yeast Anticancer Drug Screen. Data for the wt1 strain (AID 149);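 further: 0% = growth of vehicle-treated wt1 cultures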; details: S. cerevisiae wt1 strain (SPY 50644) growth inhibition, stronger effect = higher value
Procedure, shortened: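 wt1 strain grown with compound or vehicle; inhibition taken from the growth difference.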

[3] = NCI Yeast Anticancer Drug Screen. Data for the rad50EPP+ strain (AID 151);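 further: 0% = growth of vehicle-treated control cultures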; details: S. cerevisiae rad50 mutant strain, stronger effect = higher value
Procedure, shortened: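 Compounds were applied to the rad50EPP+ yeast strain, which bears a defined DNA repair alteration, and growth inhibition was determined relative to vehicle-treated cultures.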

[4] = NCI Yeast Anticancer Drug Screen. Data for the mgt1 strain (AID 153); details: S. cerevisiae mgt1 mutant growth inhibition, stronger effect = higher value
Procedure, shortened: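 Strain: mgt1 yeast, one of a set carrying defined DNA damage repair or cell cycle control alterations. Compound-treated growth compared with vehicle.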

[5] = NCI Yeast Anticancer Drug Screen. Data for the rad50 strain (AID 155);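 further: 0% = growth of vehicle-only cultures of the same strain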; details: S. cerevisiae rad50 strain growth inhibition, stronger effect = higher value
Procedure, shortened: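 DNA repair mutant yeast, compound exposure, growth read-out; inhibition is taken relative to vehicle.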

[6] = NCI Yeast Anticancer Drug Screen. Data for the mec2-1 strain (AID 157); details: S. cerevisiae mec2-1 strain, stronger effect = higher value
Procedure, shortened: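 Strain: mec2-1 (DNA repair/cell cycle alteration). Compound exposure, then growth measured; inhibition expressed relative to vehicle.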

[7] = NCI Yeast Anticancer Drug Screen. Data for the rad14 strain (AID 159);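 further: 0% = growth of vehicle-treated control cultures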; details: S. cerevisiae rad14 strain growth inhibition, stronger effect = higher value
Procedure, shortened: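 DNA repair-defective yeast, compound-exposed; % growth inhibition derived by comparison with vehicle-treated controls.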

[8] = NCI Yeast Anticancer Drug Screen. Data for the sgs1 mgt1 strain (AID 161);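 further: 0% = growth of cultures given vehicle only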; details: S. cerevisiae sgs1 mgt1 strain, stronger effect = higher value
Procedure, shortened: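 Test agents were incubated with a DNA-repair-mutant yeast strain. Growth was then read and compared against vehicle-treated controls.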

[9] = NCI Yeast Anticancer Drug Screen. Data for the CLN2oe strain (AID 163);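 further: 0% = growth of vehicle-only control cultures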; details: S. cerevisiae CLN2oe strain, stronger effect = higher value
Procedure, shortened: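 Growth of a genetically modified yeast strain is measured after compound exposure and compared with cultures given vehicle alone.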

[10] = NCI Yeast Anticancer Drug Screen. Data for the cln2 rad14 strain (AID 165);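 further: 0% = growth equal to vehicle treated cultures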; details: S. cerevisiae cln2 rad14 strain, stronger effect = higher value
Procedure, shortened: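 Compounds are applied to the cln2 rad14 yeast strain, and growth is then compared with that of vehicle-treated cultures to give inhibition.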

[11] = NCI Yeast Anticancer Drug Screen. Data for the bub3 strain (AID 167); details: S. cerevisiae bub3 mutant strain, stronger effect = higher value
Procedure, shortened: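 In this screen, a yeast mutant lacking normal mitotic checkpoint function is challenged with compound. Relative growth versus vehicle gives the inhibition value.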

[12] = NCI Yeast Anticancer Drug Screen. Data for the wt2 strain (AID 169);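 further: 0% = growth of vehicle-treated yeast cultures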; details: S. cerevisiae wt2 strain growth inhibition, stronger effect = higher value
Procedure, shortened: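 This strain belongs to a panel of yeast strains with defined genetic alterations in DNA damage repair or cell cycle control. Compounds are applied, and growth inhibition is measured against vehicle-treated cultures.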

[13] = NCI Yeast Anticancer Drug Screen. Data for the mlh1 strain (AID 171);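 further: 0% = growth of vehicle-treated control cultures of the same strain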; details: S. cerevisiae mlh1 strain growth inhibition, stronger effect = higher value
Procedure, shortened: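 Growth of the mutant yeast strain after compound exposure, expressed as inhibition relative to vehicle-only controls.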

[14] = NCI Yeast Anticancer Drug Screen. Data for the sgs1 strain (AID 173);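 further: 0% = growth of vehicle-only control cultures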; details: S. cerevisiae sgs1 mutant, stronger effect = higher value
Procedure, shortened: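 Growth of a yeast strain bearing a defined genetic alteration is measured after compound treatment. Inhibition is expressed relative to vehicle-only controls.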

[15] = NCI Yeast Anticancer Drug Screen. Data for the mlh1 rad18 strain (AID 175); details: S. cerevisiae mlh1 rad18 strain growth inhibition, stronger effect = higher value
Procedure, shortened: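 Read-out is yeast growth inhibition, calculated against vehicle-only controls. The compound was applied to a strain engineered with DNA damage repair alterations.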

[16] = NCI Yeast Anticancer Drug Screen. Data for the rad18 strain (AID 177); details: S. cerevisiae rad18 mutant growth inhibition, stronger effect = higher value
Procedure, shortened: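 Growth of the mutant yeast strain after compound exposure, normalised to vehicle-only cultures.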

[17] = at 5.0 µM (retest, dose inferred, filed as 0.5)
[18] = at 50.0 µM (retest, dose inferred, filed as 5.0)

Measured: growth inhibition

CC1CC(C)(C)CC(OCCN2CCCCC2)(c2ccccc2)C1 (stereo unspecified)
inactive: [1]; at 1.2 µM -1% | [1]; at 3.7 µM 8% | [1]; at 11.0 µM 15% | [1]; at 33.0 µM 25% | [2]; at 1.2 µM 2% | [2]; at 3.7 µM 5% | [2]; at 11.0 µM 12% | [2]; at 33.0 µM 14% | [2]; at 100.0 µM 32% | [3]; at 1.2 µM -5% | [3]; at 3.7 µM 1% | [3]; at 11.0 µM -3% | [3]; at 33.0 µM -3% | [3]; at 100.0 µM -2% | [4]; at 1.2 µM 0% | [4]; at 3.7 µM 2% | [4]; at 11.0 µM 10% | [4]; at 33.0 µM 32% | [5]; at 1.2 µM 3% | [5]; at 3.7 µM 8% | [5]; [17] 28% | [5]; at 11.0 µM 19% | [5]; at 33.0 µM 25% | [6]; at 1.2 µM 0% | [6]; at 3.7 µM 3% | [6]; [17] 4% | [6]; at 11.0 µM 10% | [6]; at 33.0 µM 11% | [6]; [18] 10% | [6]; at 50.0 µM 36.3% | [6]; at 100.0 µM 54% | [7]; at 1.2 µM 7% | [7]; at 3.7 µM 21% | [7]; at 11.0 µM 37% | [7]; at 33.0 µM 62% | [8]; [17] 4% | [9]; at 1.2 µM 2% | [9]; at 3.7 µM 7% | [9]; at 11.0 µM 20% | [9]; at 33.0 µM 50% | [10]; [17] -1% | [10]; [18] 26% | [10]; at 50.0 µM 52.2% | [11]; at 1.2 µM -3% | [11]; at 3.7 µM 4% | [11]; [17] -16% | [11]; at 11.0 µM 17% | [11]; at 33.0 µM 52% | [12]; at 1.2 µM 0% | [12]; at 3.7 µM 5% | [12]; at 11.0 µM 21% | [12]; at 33.0 µM 32% | [13]; at 1.2 µM 1% | [13]; at 3.7 µM 5% | [13]; at 11.0 µM 17% | [13]; at 33.0 µM 15% | [14]; at 1.2 µM 3% | [14]; at 3.7 µM 12% | [14]; at 11.0 µM 40% | [14]; at 33.0 µM 63% | [15]; [17] 7% | [16]; at 1.2 µM -3% | [16]; at 3.7 µM 11% | [16]; at 11.0 µM 30% | [16]; at 33.0 µM 55%
active: [1]; at 100.0 µM 84% | [4]; at 100.0 µM 83% | [5]; [18] 89% | [5]; at 50.0 µM 87.8% | [5]; at 100.0 µM 82% | [7]; at 100.0 µM 99% | [8]; [18] 79% | [8]; at 50.0 µM 83.5% | [9]; at 100.0 µM 87% | [11]; [18] 74% | [11]; at 50.0 µM 78.8% | [11]; at 100.0 µM 75% | [12]; at 100.0 µM 80% | [13]; at 100.0 µM 87% | [14]; at 100.0 µM 95% | [15]; [18] 79% | [15]; at 50.0 µM 84.8% | [16]; at 100.0 µM 91%

CCc1ccc2c(c1)N(CC(C)CN(C)C)c1ccccc1S2 (stereo unspecified)
inactive: [1]; at 1.2 µM -5% | [1]; at 3.7 µM -8% | [1]; at 11.0 µM -9% | [1]; at 33.0 µM -1% | [1]; at 100.0 µM 69% | [2]; at 1.2 µM -2% | [2]; at 3.7 µM -4% | [2]; at 11.0 µM -6% | [2]; at 33.0 µM -5% | [2]; at 100.0 µM 32% | [3]; at 1.2 µM -12% | [3]; at 3.7 µM -15% | [3]; at 11.0 µM -23% | [3]; at 33.0 µM -31% | [4]; at 1.2 µM -3% | [4]; at 3.7 µM -4% | [4]; at 11.0 µM -6% | [4]; at 33.0 µM 0% | [5]; at 1.2 µM -4% | [5]; at 3.7 µM -9% | [5]; [17] 2% | [5]; at 11.0 µM -1% | [5]; at 33.0 µM 4% | [5]; [18] 37% | [5]; at 50.0 µM 52.1% | [6]; at 1.2 µM -6% | [6]; at 3.7 µM -8% | [6]; [17] -7% | [6]; at 11.0 µM -12% | [6]; at 33.0 µM -4% | [6]; [18] -27% | [6]; at 50.0 µM -12.1% | [6]; at 100.0 µM 58% | [7]; at 1.2 µM -2% | [7]; at 3.7 µM -4% | [7]; at 11.0 µM -1% | [7]; at 33.0 µM 23% | [8]; [17] -12% | [8]; [18] 23% | [8]; at 50.0 µM 24.3% | [9]; at 1.2 µM -9% | [9]; at 3.7 µM -4% | [9]; at 11.0 µM -10% | [9]; at 33.0 µM 3% | [9]; at 100.0 µM 58% | [10]; [17] -24% | [10]; [18] 21% | [10]; at 50.0 µM 65% | [11]; at 1.2 µM -3% | [11]; at 3.7 µM 3% | [11]; [17] 2% | [11]; at 11.0 µM 18% | [11]; at 33.0 µM 48% | [11]; [18] 32% | [12]; at 1.2 µM -4% | [12]; at 3.7 µM -4% | [12]; at 11.0 µM -6% | [12]; at 33.0 µM 3% | [13]; at 1.2 µM -2% | [13]; at 3.7 µM -3% | [13]; at 11.0 µM -5% | [13]; at 33.0 µM -23% | [13]; at 100.0 µM 62% | [14]; at 1.2 µM -4% | [14]; at 3.7 µM -5% | [14]; at 11.0 µM -4% | [14]; at 33.0 µM 16% | [15]; [17] -9% | [15]; [18] 63% | [16]; at 1.2 µM -12% | [16]; at 3.7 µM -10% | [16]; at 11.0 µM -8% | [16]; at 33.0 µM 2%
active: [3]; at 100.0 µM 87% | [4]; at 100.0 µM 76% | [5]; at 100.0 µM 82% | [7]; at 100.0 µM 96% | [11]; at 50.0 µM 74% | [11]; at 100.0 µM 74% | [12]; at 100.0 µM 78% | [14]; at 100.0 µM 93% | [15]; at 50.0 µM 83.5% | [16]; at 100.0 µM 85%
